Compounds with a hit are over-represented: about 19% of the library has one in this group of screens.
TDP1 cell CPT: qHTS for Inhibitors of human tyrosyl-DNA phosphodiesterase 1 (TDP1): qHTS in cells in presence of CPT | chicken DT40 Tdp1-/-;hTDP1 cells + 20 nM CPT, ATP luminescence, 48 h | Potency, µM (series often up to 46.2 µM), without a hit: at the top dose activity change, negative = growth inhibition, most hits filed as inhibitors | 12% of 420,000 active; also: potency is read from the fitted curve at half-maximal effect; % is scaled to controls: 0 for no effect and ±100 for the full control effect; nearly all actives have a fitted effect of over 55% in size
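Chicken DT40 Tdp1-/- cells complemented with human TDP1, 400 cells/well, exposed to compounds plus 20 nM camptothecin for at least 48 h at 37 C; viability read as ATP content by CellTiter-Glo luminescence.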
MCF10A rerep: A quantitative high throughput screen for small molecules that induce DNA re-replication in MCF 10a normal breast cells; 2.9% of 350,000 active; Potency, µM (series often up to 46.1 µM), for the others: top-dose activity, positive = re-replication, actives largely listed as activators; MCF 10A DNA re-replication, Hoechst nuclear intensity, 48 h; also: potency is read from the fitted curve at half-maximal effect; % of control where 0% means no effect; nearly all actives have a fitted effect of over 50% in size
DT40 TDP1 no CPT: qHTS for Inhibitors of human tyrosyl-DNA phosphodiesterase 1 (TDP1): qHTS in cells in absence of CPT. 15% of 420,000 active. DT40 Tdp1-/- hTDP1 cells, no CPT, ATP luminescence, 48 h. AID 686978, 2013. Potency, µM (doses to about 46.2 µM), for the others: at the top dose activity change, negative = growth inhibition, actives largely listed as inhibitors; also: potency is read from the fitted curve at half-maximal effect; % is scaled to controls: 0 for no effect and ±100 for the full control effect; nearly all actives have a fitted effect of over 55% in size
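A cellular qHTS used chicken DT40 cells lacking endogenous Tdp1 but carrying stably transfected human TDP1. Compounds were applied without camptothecin, and cell growth kinetics were judged by ATP-dependent luminescence after ≥48 hr.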
SW480 rereplic: A quantitative high throughput screen for small molecules that induce DNA re-replication in SW480 colon adenocarcinoma cells. SW480 DNA re-replication, Hoechst DNA content imaging, 48 h. Potency, µM (series often up to 46.1 µM), for the others: at the top dose re-replication activation, usual class: activators. 1.8% of 340,000 active; also: potency is read from the fitted curve at half-maximal effect; % of control where 0% means no effect; nearly all actives have a fitted effect of over 55% in size
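250 cells/well; 23 nL cpd via pin tool; 48 hr, 37 C, 5% CO2; Hoechst 40 min; imager read of total nuclear intensity, ex 405/em 500-530 nm.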
BCR signal inh: qHTS Assay to Find Inhibitors of Chronic Active B-Cell Receptor Signaling; ABC-DLBCL IkBa-CBG/CBR reporter, luminescence ratio, 4 h; Potency, µM (highest dose often 46.1 µM), for the others: at the top dose activity change, negative = inhibition, most hits filed as inhibitors; 0.05% of 340,000 active; active = well fitted inhibition curve with a large enough effect in the signal ratio, with a control signal flat, not every such curve was filed as active; inconclusive = small, poorly fitted or top-dose-only effect, or effect the other way, or a change in a side signal; the % refers to the signal ratio;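 also: potency is read from the fitted curve at half-maximal effect; plate controls were basal doxycycline-induced cells for no effect and cells given 10 µM MG132 for full effect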
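TMD8 ABC-DLBCL cells carrying doxycycline-inducible green luciferase fused to IkappaBalpha plus unfused red luciferase were exposed to compounds (up to 46 uM) for 4 hrs at 37C. Activity came from the overlap-corrected green/red luminescence ratio.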
IL1B secr inh: qHTS for Inhibitors of Inflammasome Signaling: IL-1-beta AlphaLISA Primary Screen; activity change, % at 57.5 µM; 4.7% of 360,000 active; THP-1 LPS/ATP IL-1B secretion, AlphaLISA, 16 h; hits give low values; in the data active = activity change below about -50%; inconclusive = mostly about -30% to -49%; also: % is scaled to controls: 0 for no effect and ±100 for the full control effect
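Secreted IL-1B measured by AlphaLISA bead assay after 16 h compound exposure of THP-1 cells; compounds (final up to 57.5 uM) added 1 h before LPS (250 ng/mL) and ATP (1.25 mM) stimulation; lower signal means less secretion.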
An asterisk follows results filed as active; ? = inconclusive; / = not tested or not shown. Unless noted, calls follow the shape of the dose curve; as a rule, active = well fitted curve in the direction sought with a large enough effect; inconclusive = small, poorly fitted or top-dose-only effect, or another doubt; inactive = no such curve, though single readings can be large; an effect the other way counts as inactive or inconclusive.

SMILES | TDP1 cell CPT | MCF10A rerep | DT40 TDP1 no CPT | SW480 rereplic | BCR signal inh | IL1B secr inh
COc1cccc(CCN2C(=O)CCC3=C2CCC3=O)c1 | -22% | / | -7% | / | / | 0
Cc1nc(-c2ccc(F)cc2)sc1CCNC(=O)c1cccs1 | 21µM* | / | ? | / | / | /
COc1ccc(CCNC(=O)C2CCN(c3nc4ccccc4nc3C(F)(F)F)CC2)cc1OC | 23µM* | / | 18µM* | / | / | /
CC(C)(C)CNC(=O)c1cccc2c1C(=O)c1ccc(-c3cc4ccccc4o3)cc1S2(=O)=O | 16µM* | -17% | ? | -7% | 0% | 22
Cc1cccc(-c2nc3c(c(=O)c4ccccc4n3C)c(=O)n2-c2ccccc2)c1 | -12% | -5% | -22% | -5% | -4% | 72
CCOC(=O)Cn1c(=O)c2c(nc(Br)n2Cc2ccccc2)n(C)c1=O | / | / | / | / | 12% | /
CN(C)c1ncc2nc(-c3cn(C)c4ccccc34)c(=O)n(C[C@H]3CCCO3)c2n1 | 4% | / | 17% | / | / | /
CC1CCN(C(=O)CN2c3ccc(C(C)C)cc3-c3ccccc3S2(=O)=O)CC1 | 15µM* | / | 23µM* | / | / | /
COc1ccc(-c2nnc3n(CCc4ccccc4)c(=O)c4ccccc4n23)c(OC)c1 | 18µM* | 21µM* | 13µM* | 17% | ? | 26
CC1CCCN(C(=O)CCc2ccccc2)C1 (configuration not stated) | 8% | 2% | -7% | 1% | ? | -2
CC(OC(=O)C1CSC2(C)CCC(=O)N12)C(=O)Nc1ccc(F)cc1 (configuration not stated) | -13% | 2% | 0% | 1% | -2% | 5
COc1ccc2cc3c(N)nn(C(=O)Cc4c[nH]c5ccccc45)c3nc2c1 | 10µM* | ? | 4.1µM* | ? | ? | -98*
O=C(CC(C(=O)NCc1ccccc1)c1nc2ccccc2c(=O)[nH]1)NCc1ccccc1 (configuration not stated) | ? | 9% | -1% | 129% | ? | 10
COc1ccc(-c2csc(NC(=S)NC(=O)/C=C/c3ccco3)n2)cc1Br | 1.8µM* | ? | 3.7µM* | ? | ? | /
COc1ccc(CN(C)C[C@H]2OCc3cnnn3CCCC(=O)N([C@H](C)CO)C[C@@H]2C)cc1 | -26% | / | ? | / | / | 11
O=S1(=O)N[C@H](Cc2ccccc2)COc2cc(N3CCSCC3)ccc21 | 1% | / | -20% | / | / | -18
CCCOc1ccc(-c2nonc2NC(=O)c2oc3ccc(C)cc3c2C)cc1OCCC | 9.2µM* | / | ? | / | / | /
O=C(COC(=O)c1cnccn1)Nc1cc(S(=O)(=O)N2CCOCC2)ccc1Cl | 6% | 6% | -3% | 2% | 1% | -7
CCN1CCN(C(CC(C)C)c2nnnn2CS(=O)(=O)c2ccc(C)cc2)CC1 (configuration not stated) | 8% | -1% | -18% | 2% | -4% | -73*
COc1ccc(-n2nc(C(=O)NCC(=O)N3CCN(c4ccccc4)CC3)c3ccccc3c2=O)c(OC)c1 | ? | -5% | ? | 0% | 1% | -1
O=[N+]([O-])c1ccc(S(=O)(=O)NCC(c2cccnc2)N2CCc3ccccc3C2)cc1 (configuration not stated) | ? | 20% | 21µM* | -9% | -14% | 4
C[n+]1c2n(c3ccccc31)N=C(c1ccccc1)CS2 | 2.3µM* | ? | 2.3µM* | ? | 5% | ?
Cc1ccc(C)c(Nc2nc3c(S(=O)(=O)c4ccc(Br)cc4)nnn3c3ccsc23)c1 | 18µM* | / | 21µM* | / | / | /
Cc1cc(C=C2C(=O)c3ccccc3C2=O)c(C)n1-c1ccccc1 | ? | ? | ? | 1% | 4% | -15
COc1ccc(-c2noc(CN3CCN(C(=O)c4cccs4)CC3)n2)c(OC)c1OC | ? | 0% | -9% | -15% | -13% | -3
SMILES | TDP1 cell CPT | MCF10A rerep | DT40 TDP1 no CPT | SW480 rereplic | BCR signal inh | IL1B secr inh
COc1ccc(C(N)c2csc(Nc3ccc(S(C)(=O)=O)cc3)n2)cc1 (configuration not stated) | 23µM* | / | ? | / | / | -25
COc1ccc(Cc2nc(C(=O)Nc3ccc(Cl)cc3)cs2)cc1 | 3% | ? | -26% | -3% | -24% | 40
CC(C)Oc1ccc(S(=O)(=O)N2CCOCC2)cc1NC(=O)c1ccc(Cl)c(S(=O)(=O)N2CCOCC2)c1 | -13% | / | -22% | / | / | ?
Cc1ccc(C(C(=O)NCC2CCCO2)N(C(=O)c2snc(C(N)=O)c2N)c2ccc3c(c2)OCCO3)cc1 (configuration not stated) | 23µM* | ? | -86% | 17% | 1% | -24
COc1ccc(Cl)cc1NC(=O)CSc1cn(CC(=O)N2CCCCC2)c2ccccc12 | 21µM* | / | 21µM* | / | / | /
Cc1ccccc1NC(=O)Cc1nc(-c2c[nH]c(C(=O)N3CCCC3)c2)cs1 | 18µM* | 29% | ? | -21% | -6% | -1
OC(CNC1CCCCC1)CON=C1CCSc2c(Cl)cccc21 (configuration not stated) | 23µM* | / | 8.2µM* | / | / | ?
O=C(NC1CCCCC1)N(Cc1nc2ccccc2c(=O)[nH]1)C1CCCC1 | -24% | 9% | ? | -2% | 5% | 14
CC(C)CN1CCC(=O)N([C@H](CSc2ccccc2)Cc2ccccc2)CC1 | 18µM* | ? | 16µM* | ? | -1% | -17
COc1cc(-c2nc3cnccn3c2Nc2ccc(C)cc2)ccc1O | ? | 9% | ? | -1% | ? | 65
Cc1ccc(-c2nnc(SCC(=O)N(CC(C)C)c3c(N)n(Cc4ccccc4)c(=O)[nH]c3=O)n2N)cc1 | 3% | -4% | 2% | 1% | -1% | -9
COC(=O)CSc1cnc2ccccc2n1 | -7% | 1% | -15% | -3% | / | 22
O=C(Cc1cccs1)N(c1ccc(Br)cc1)C1C=CS(=O)(=O)C1 (configuration not stated) | 16µM* | 13% | ? | -3% | 0% | 15
COc1ccc(C(=O)N2CCC3(CCCN(C(=O)NC(C)C)C3)CC2)cc1 | 4% | / | -2% | / | / | /
